A selection: hits, their analogues and other compounds. The true share with any hit is near 21%.
DT40 TDP1 no CPT = qHTS for Inhibitors of human tyrosyl-DNA phosphodiesterase 1 (TDP1): qHTS in cells in absence of CPT; DT40 Tdp1-/- hTDP1 cells, no CPT, ATP luminescence, 48 h; Potency, µM (top dose mostly 46.2 µM), for the others: at the top dose activity change, negative = growth inhibition, hits mostly inhibitors; hit rate 15% among 420,000; AID 686978, 2013; further: potency means the concentration at half of the fitted maximal effect; on the % scale 0 is the no-effect control and ±100 the full control effect; nearly all actives have a fitted effect of over 55% in size
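No-CPT arm: Tdp1-/-;hTDP1 DT40 cells (400/well) plus compounds, incubated ≥48 hr at 37 °C. Readout CellTiter-Glo luminescence.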
ClpP mod = qHTS Assay for Activators of ClpP. ATP-dependent Clp protease proteolytic subunit (Bacillus subtilis (strain 168)), P80244. purified B. subtilis ClpP, FRET peptide cleavage, 20 min. Potency, µM (highest dose often 57.5 µM), without a hit: top-dose activity change, negative = active. hit rate 1.9% among 340,000; active means well fitted falling curve with a large enough effect; inconclusive means small, poorly fitted or top-dose-only effect; inactive means no such curve, though single readings can be large or run the other way; further: potency means the concentration at half of the fitted maximal effect; the source files actives as falling curves though it sought activators and does not explain the sign; nearly all actives have a fitted effect of over 65% in size
Target sequence (P80244 whole entry, looked up): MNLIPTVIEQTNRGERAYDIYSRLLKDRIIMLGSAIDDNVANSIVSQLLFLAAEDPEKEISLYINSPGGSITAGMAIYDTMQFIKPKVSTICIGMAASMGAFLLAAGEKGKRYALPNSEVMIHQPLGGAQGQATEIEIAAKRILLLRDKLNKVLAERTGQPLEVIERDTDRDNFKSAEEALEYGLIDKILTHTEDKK
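Buffer: 100 mM Tris/HCl pH8, 100 mM KCl, 0.05% low protease BSA, 2.5% glycerol, 0.01% Tween-20. ClpP 10 microg/mL final; 20 min RT; delta FRET normalized to ADEP and DMSO controls.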
D3 antag = antagonists of human D3 dopamine receptor; P35462; D3R cells, DiscoveRx beta-arrestin luminescence, antagonist mode; hits give low values; max response, negative = inhibition, %; hit rate 2.5% among 360,000; AID 652054; in the data active means max response below about -50%; inconclusive means no clear call, values can overlap the other calls; further: on the % scale 0 is the no-effect control and ±100 the full control effect
Target sequence (P35462 whole entry, looked up): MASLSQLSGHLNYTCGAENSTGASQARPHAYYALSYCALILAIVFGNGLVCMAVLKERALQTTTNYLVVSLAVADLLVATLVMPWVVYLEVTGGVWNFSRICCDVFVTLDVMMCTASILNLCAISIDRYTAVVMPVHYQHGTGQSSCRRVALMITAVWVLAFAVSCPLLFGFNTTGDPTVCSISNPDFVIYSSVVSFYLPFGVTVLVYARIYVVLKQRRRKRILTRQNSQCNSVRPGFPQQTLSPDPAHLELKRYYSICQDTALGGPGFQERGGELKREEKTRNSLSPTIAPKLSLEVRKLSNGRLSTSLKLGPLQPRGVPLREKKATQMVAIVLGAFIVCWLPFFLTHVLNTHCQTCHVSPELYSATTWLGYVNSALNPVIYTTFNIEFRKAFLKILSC
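Cells plated overnight at 1500 cells/well, then exposed to library compounds with dopamine controls for 90 minutes at 37 degrees C. DiscoveRx reagent added for 30–60 minutes at room temperature; luminescence read, quantitative HTS format.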
DRD3 agonist = D3 dopamine receptor (human) agonism. hit rate 0.58% among 410,000. AID 652048. max activation, %. D3R DiscoveRx beta-arrestin cells, luminescence, 90 min; in the data active means max activation above about 30%; further: 0% is about no effect
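Agonist-mode cell screen: cells plated at 1500/well and incubated overnight at 37 °C, then exposed to library compounds for 90 min at 37 °C. Detection reagent was added for 30–60 min at room temperature, and luminescence was read.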
IL1B secr inh = inhibitors of inflammasome signaling (IL-1 beta secretion); activity change, % at 57.5 µM; THP-1 LPS/ATP IL-1B secretion, AlphaLISA, 16 h; hits give low values; hit rate 4.7% among 360,000; in the data active means activity change below about -50%; inconclusive means mostly about -30% to -49%; further: on the % scale 0 is the no-effect control and ±100 the full control effect
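Secreted IL-1B measured by AlphaLISA bead assay after 16 h compound exposure of THP-1 cells; compounds (final up to 57.5 uM) added 1 h before LPS (250 ng/mL) and ATP (1.25 mM) stimulation; lower signal means less secretion.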
TDP1 cell CPT = DT40-hTDP1 cell growth loss with CPT | chicken DT40 Tdp1-/-;hTDP1 cells + 20 nM CPT, ATP luminescence, 48 h | Potency, µM (series often up to 46.2 µM), for the others: at the highest dose activity change, negative = growth inhibition, usual class: inhibitors | hit rate 12% among 420,000 | AID 686979; further: potency means the concentration at half of the fitted maximal effect; on the % scale 0 is the no-effect control and ±100 the full control effect; nearly all actives have a fitted effect of over 55% in size
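Cell growth measured by CellTiter-Glo luminescence after a minimum 48 h, 37 C compound exposure with 20 nM CPT in Tdp1-knockout DT40 cells stably expressing hTDP1, seeded 400/well; qHTS titration format.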
Starred values were filed as active, the others as inactive; ! = not active in a repeat; [ ] = dose if it differs, or a comment. Unless noted, the call rests on the fitted dose curve; in most records, active means well fitted inhibition curve with a large enough effect; inconclusive means small, poorly fitted or top-dose-only effect; inactive means flat fitted curve, though single readings scatter.

`CC(C)(C)OC(=O)NCc1ccc(CNC(=O)c2nc[nH]c2C(=O)NCc2ccc(CNC(=O)OC(C)(C)C)cc2)cc1` gave DT40 TDP1 no CPT 21µM*, ClpP mod -4%, D3 antag 36, DRD3 agonist 20, IL1B secr inh 6 and TDP1 cell CPT 15µM*.
Screening CCCCC/C=C\C[C@@H](/C=C/C=C\C/C=C\CCCC(=O)O)OO returned DT40 TDP1 no CPT 14%[0.628 µM] and TDP1 cell CPT -1%[0.628 µM].
For CCC/C=C/C=C/C(=O)O[C@H]1/C(=C/C(=O)OC)C[C@H]2C[C@H]([C@@H](C)O)OC(=O)C[C@H](O)C[C@@H]3C[C@H](OC(C)=O)C(C)(C)[C@](O)(C[C@@H]4C/C(=C/C(=O)OC)C[C@H](/C=C/C(C)(C)[C@]1(O)O2)O4)O3 the results were DT40 TDP1 no CPT inconclusive, DRD3 agonist -28 and TDP1 cell CPT inconclusive.
Screening CCNc1nc(NC(C)C)nc(NS(=O)(=O)c2ccc(Cl)cc2)n1 returned DT40 TDP1 no CPT inconclusive, ClpP mod 1%, D3 antag -28, DRD3 agonist -12, IL1B secr inh -21 and TDP1 cell CPT inconclusive.
`C[C@]12CC[C@H]3[C@@H](CCC4=C(Cl)C(=O)CC[C@@]43C)[C@@H]1CC[C@@H]2O` gave DT40 TDP1 no CPT inconclusive, DRD3 agonist -7 and TDP1 cell CPT -8%.
Screening NC(N)=Nc1ccc2[nH]c3c(c2c1)C[C@@]1(O)[C@H]2Cc4ccc(O)c5c4[C@@]1(CCN2CC1CC1)[C@H]3O5 returned DT40 TDP1 no CPT 4.6µM*, ClpP mod -1%, D3 antag -61*, DRD3 agonist -46, IL1B secr inh inconclusive and TDP1 cell CPT 2.3µM*.
CCO/N=C(\CC)C1=C(O)CC(c2c(C)cc(C)cc2C)CC1=O (stereo unspecified) was read as DT40 TDP1 no CPT inconclusive, DRD3 agonist 8 and TDP1 cell CPT inconclusive.
OC(CN1CCC(c2c[nH]c3ccccc23)CC1)C(F)(F)F (stereo unspecified) was read as DT40 TDP1 no CPT -29%, ClpP mod -2%, D3 antag -63*, DRD3 agonist -6, IL1B secr inh -18 and TDP1 cell CPT -13%.
Screening CCOC(=O)[C@]12Cc3cc(OC)ccc3[C@H]1N(C1CCCCC1)C(=O)c1cc(OC)ccc12 returned DT40 TDP1 no CPT 4.6µM*, ClpP mod 2%, D3 antag inconclusive, DRD3 agonist -7, IL1B secr inh -114* and TDP1 cell CPT 2.6µM*.
`c1cc2cc(c1)C[n+]1ccc(c3ccccc31)NCc1ccc(cc1)CNc1cc[n+](c3ccccc13)C2` gave DT40 TDP1 no CPT 6.7µM* and TDP1 cell CPT 9.4µM*.
Screening CCC1(OC(=O)CN)C(=O)OCc2c1cc1n(c2=O)Cc2cc3ccccc3nc2-1 (stereo unspecified) returned DT40 TDP1 no CPT 0.065µM*, ClpP mod -1%, D3 antag inconclusive, DRD3 agonist -17, IL1B secr inh -98* and TDP1 cell CPT 0.16µM*.
`CCOc1ccc(CN(CCc2ccc3c(c2)OCO3)Cc2cccc(C)c2)cc1` gave DT40 TDP1 no CPT 13µM*, ClpP mod -4%, DRD3 agonist -16 and TDP1 cell CPT 16µM*.
`CC(=O)c1cn(Cc2ccccc2C#N)c2ccccc12` gave DT40 TDP1 no CPT 1µM*, D3 antag -2, DRD3 agonist 2, IL1B secr inh 0 and TDP1 cell CPT 2.1µM*.
For C[C@H](N)C(=O)c1ccccc1 the results were DT40 TDP1 no CPT -14%, DRD3 agonist 1 and TDP1 cell CPT -10%.
For COc1cc(CN2C(=O)NC(=O)C3(Cc4cc(C)ccc4N(C)C3)C2=O)cc(OC)c1 (stereo unspecified) the results were DT40 TDP1 no CPT 0.01µM*, ClpP mod 1%, D3 antag -8, DRD3 agonist -2, IL1B secr inh 37 and TDP1 cell CPT inconclusive.
O=C(O)CCCO was read as DT40 TDP1 no CPT -22%[92.5 µM], DRD3 agonist 7 and TDP1 cell CPT 16%[92.5 µM].
Cc1cc(OC(C)C(=O)NCC(O)c2ccccc2)c2c3c(c(=O)oc2c1)CCCC3 (stereo unspecified) was read as DT40 TDP1 no CPT inconclusive, ClpP mod 4%, D3 antag 5, DRD3 agonist -11, IL1B secr inh -26 and TDP1 cell CPT inconclusive.
Screening COc1ccccc1N1CCN(Cc2ccccc2F)CC1 returned DT40 TDP1 no CPT -12%, ClpP mod 4%, D3 antag -92*, DRD3 agonist -9, IL1B secr inh 10 and TDP1 cell CPT -11%.
Screening CC(=O)C(Sc1ncnc2c1nnn2-c1ccc(F)cc1)C(=O)N(C)C (stereo unspecified) returned DT40 TDP1 no CPT 21µM*, ClpP mod 3%, D3 antag 26, DRD3 agonist 4, IL1B secr inh -30 and TDP1 cell CPT 21µM*.
For O=C1C=C2C=C[C@@H]3C[C@@]2(O1)[C@H]1CCCCN31 the results were DT40 TDP1 no CPT 7.5µM*, DRD3 agonist -16 and TDP1 cell CPT 12µM*.
Screening O=C(c1ccccc1)N1CCN(c2ccccc2)CC1 returned DT40 TDP1 no CPT 23µM*, D3 antag -9, DRD3 agonist -8, IL1B secr inh -7 and TDP1 cell CPT -24%.
C/C=C(\C)C(=O)N[C@@H](c1ccccc1)[C@@H](O)C(=O)O[C@H]1C[C@@]2(O)[C@@H](OC(=O)c3ccccc3)C3[C@](C)(C(=O)[C@H](OC(C)=O)C(=C1C)C2(C)C)[C@@H](O)C[C@H]1OC[C@@]31OC(C)=O (stereo partly specified) was read as DT40 TDP1 no CPT 0.01µM*, ClpP mod -2%, D3 antag 2, DRD3 agonist -12, IL1B secr inh 20 and TDP1 cell CPT 0.013µM*.
Cc1c(I)c(=O)n(-c2ccccc2)n1C was read as DT40 TDP1 no CPT inconclusive, DRD3 agonist -1 and TDP1 cell CPT inconclusive.
For COC(=O)Cn1cc(/C=C2\C(=O)NC(=O)N(c3ccc(OC)cc3)C2=O)c2ccccc21 the results were DT40 TDP1 no CPT 2.3µM*, D3 antag 7, DRD3 agonist 14, IL1B secr inh inconclusive and TDP1 cell CPT inconclusive.
`Cc1ccc(N2CCN(CCc3ccccc3)CC2)cc1` gave DT40 TDP1 no CPT inconclusive, ClpP mod -1%, D3 antag -66*, DRD3 agonist -45, IL1B secr inh -14 and TDP1 cell CPT -27%.
`O=C1NC(=O)N(c2ccccc2)C(=O)/C1=C/c1ccoc1` gave DT40 TDP1 no CPT -21%, D3 antag 18, DRD3 agonist 0, IL1B secr inh 20 and TDP1 cell CPT inconclusive.

Screening data (PubChem)
